Screens (PubChem)
An excerpt weighted towards active compounds, which were near 19% of everything screened.
TDP1 cell CPT: DT40-hTDP1 cell growth loss with CPT; AID 686979; 420,000 tested, 12% active; Potency, µM (doses to about 46.2 µM), most hits filed as inhibitors; chicken DT40 Tdp1-/-;hTDP1 cells + 20 nM CPT, ATP luminescence, 48 h; also: nearly all actives have a fitted effect of over 55% in size
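Chicken DT40 Tdp1-/- cells complemented with human TDP1, 400 cells/well, exposed to compounds plus 20 nM camptothecin for at least 48 h at 37 C; viability read as ATP content by CellTiter-Glo luminescence.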
HT1080 IDH1KD tx: kills HT-1080 cells with IDH1 knockdown | HT-1080 IDH1 knockdown viability, ATP luminescence, 48 h | Potency, µM (highest dose often 46.1 µM), usual class: cytotoxic | 360,000 tested, 2% active
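After a 2 h attachment period, IDH1KD HT-1080 cells took pin-transferred compound for 48 h at 37 °C; ATP-based luminescence after 10 min room-temperature reagent incubation reported viability.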
DT40 TDP1 no CPT: qHTS for Inhibitors of human tyrosyl-DNA phosphodiesterase 1 (TDP1): qHTS in cells in absence of CPT; Potency, µM (doses to about 46.2 µM), hits mostly inhibitors; 420,000 tested, 15% active; AID 686978, 2013; DT40 Tdp1-/- hTDP1 cells, no CPT, ATP luminescence, 48 h; also: nearly all actives have a fitted effect of over 55% in size
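Seeded 400 DT40-hTDP1 cells/well (vehicle DMSO, no 20 nM CPT); pinned compounds; ≥48 hr at 37 °C; CellTiter-Glo luminescence as viability measure.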
IL1B secr inh: inflammasome signaling inhibition, IL-1 beta readout. THP-1 LPS/ATP IL-1B secretion, AlphaLISA, 16 h; hits give low values. activity change, % at 57.5 µM. 360,000 tested, 4.7% active. AID 743279; in the data active = activity change below about -50%; inconclusive = mostly about -30% to -49%
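Secreted IL-1B measured by AlphaLISA bead assay after 16 h compound exposure of THP-1 cells; compounds (final up to 57.5 uM) added 1 h before LPS (250 ng/mL) and ATP (1.25 mM) stimulation; lower signal means less secretion.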
HT1080NT lethal: kills 2HG-producing HT-1080-NT fibrosarcoma cells; HT-1080-NT fibrosarcoma viability, CellTiter-Glo ATP luminescence, 48 h; Potency, µM (series often up to 46.1 µM), usual class: cytotoxic; 360,000 tested, 1.6% active; AID 686970;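 also: NT is the 2HG producing partner of a matched IDH1 knockdown line; nearly all actives have a fitted effect of over 55% in size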
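750 cells/well, RPMI + 5% FBS; 2 h settle, compound pin-transfer, 48 h at 37 degrees C. CellTiter-Glo 10 min RT, luminescence. Normalized to DMSO and media-only wells.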
Hits are given with their value; . = inactive; ? = inconclusive; / = not tested or not shown; [ ] = dose if it differs, or a comment. Unless noted, calls follow the shape of the dose curve; as a rule, active = well fitted curve in the direction sought with a large enough effect; inconclusive = small, poorly fitted or top-dose-only effect, or another doubt; inactive = no such curve, though single readings can be large; an effect the other way counts as inactive or inconclusive.

SMILES	TDP1 cell CPT	HT1080 IDH1KD tx	DT40 TDP1 no CPT	IL1B secr inh	HT1080NT lethal
COc1cc(C(=O)NCC(c2ccco2)N2CCCC2)ccc1OCc1ccc(Cl)cc1Cl (stereo not given)	?	?	23.1µM	?	?
Cc1ccc2c(c1)C1CN(C)CCC1N2S(=O)(=O)c1ccc(C(C)C)cc1 (stereo not given)	?	.	?	.	.[9.24 µM]
CC(C)(C)c1ccc(-c2nc3n(c(=O)c2C#N)CCS3)cc1	.	.	?	.	.
COc1ccc(-c2nc(SCCOc3ccccc3Cl)n3[nH]c(=O)cc3n2)cc1	21µM	/	?	/	/
C#CCN1C=C(C(=O)OCC)C(C)N(Cc2ccccc2I)S1(=O)=O (stereo not given)	13µM	21µM	8.2µM	.	?
CC1(C(=O)NC2CCCC2)CCN1C(=O)Cc1ccc(-c2ccccc2)cc1 (stereo not given)	16.4µM	?	23.1µM	.	?
COc1c(F)c(F)c(C(=O)Nc2ccc(NC(=O)Cc3ccccc3)cc2)c(F)c1F	.	.	.	.	.
OC1(C#CCN2CCCC2)CCCCC1	.	.	.	.	.
CCN1C(=O)[C@H]2[C@@H](c3ccc(OC)cc3)N3C(=O)CN(CCOC)C(=O)[C@@]3(Cc3ccccc3)[C@H]2C1=O	.	.	.	.	.
O=C1C=CC(O)(c2cc(=O)c3c(O)cc(O)cc3o2)C=C1	0.37µM	7.3µM	0.52µM	-104	7.3µM
CCS(=O)(=O)N1CCN(c2ccc(C(=O)NC34CC5CC(CC(C5)C3)C4)cc2[N+](=O)[O-])CC1	12µM	.	7.3µM	.	.
CCCOc1nc(N)c(C#N)c(-c2ccccc2F)c1C#N	16µM	.	?	.	.
CCOC(=O)C1=C(C)Nc2ccccc2N=C1NC(=O)Cc1ccc(OC)cc1	.	.	.	.	.
CCOc1ccc2nc(NC(=O)Nc3ccccc3)sc2c1	?	.	?	.	.
O=C(N/N=C/c1sc2ccccc2c1O)c1ccccc1	0.92µM	2.6µM	0.65µM	.	8.2µM
CCCCC(=O)N(Cc1ccc(-c2ccccc2-c2nn[nH]n2)cc1)[C@@H](C(=O)O)C(C)C	.	/	.	/	/
CCn1nc(C)c(NC(=O)c2cnn3c(C(F)F)cc(-c4ccccc4)nc23)c1C	?	.	?	.	.
COCCn1c(=O)cnc2cnc(N3CCN(C)CC3)nc21	23.1µM	/	.	/	/
CC(=O)OCC1OC(n2c(-c3ccc(Cl)cc3)ccc(C#N)c2=S)C(OC(C)=O)C(OC(C)=O)C1OC(C)=O (stereo not given)	.	.	.	.	.
CC(C)Oc1cc(C(=O)N2CCC(N3CCCCC3)CC2)ccc1Nc1nnc(Cl)c(Nc2ccccc2S(C)(=O)=O)n1	?	.	?	.	.
CCOC(=O)c1cc(-c2ccccc2)sc1NC(=O)CN1C(=O)c2ccccc2C1=O	.	.	.	.	.
O=C(c1ccco1)N1N=C(c2ccccc2)CC1c1ccc2nccnc2c1 (stereo not given)	?	.	?	.	.
COc1cccc(NC(=O)c2sc3nc(C)c(C(=O)Nc4ccc(C)cc4C)c(-c4ccccc4Cl)c3c2N)c1	.	/	?	/	/
Cn1c(=O)n(C)c2cc([N+](=O)[O-])c(N3CCN(C(=O)c4ccccc4Cl)CC3)cc21	21µM	.	16µM	?	?
CC(=O)c1cc2c(cc1N/C(=N/S(=O)(=O)c1ccc(C)cc1)c1ccc(F)cc1)OCO2	.	/	.	/	/
SMILES	TDP1 cell CPT	HT1080 IDH1KD tx	DT40 TDP1 no CPT	IL1B secr inh	HT1080NT lethal
COC(=O)c1cccc(NC(=S)Nc2cccc(Cl)c2C)c1	?	.	?	.	.
O=C(Nc1ccc(S(=O)(=O)N(Cc2ccccc2)c2ccccc2)cc1)c1ccc([N+](=O)[O-])cc1	2.91µM	/	?	/	/
Cc1cc(C)c(Cn2cnc3nc4c(cc3c2=O)CCCC4)c(C)c1	.	/	?	/	/
Cc1nc(NC(=O)COC(=O)c2cccs2)c(Cl)cc1Cl	.	.	.	.	.
OCCN1CCN(c2ncnc3c2ncn3[C@H]2CN(Cc3ccc(-c4ccccc4)cc3)C[C@@H](CO)O2)CC1	5.2µM	?	6.5µM	.	21µM
Cc1cc(NC2CCCCC2)nc(-c2ccccc2O)n1	.	.	?	.	.
COc1cc2c(cc1OC)CN(C(=O)CSc1nc(N)c(C#N)cc1C#N)CC2	?	.	.	.	.
COc1ccc(OCc2ccc(-c3nc(C#N)c(N4CCC(C)CC4)o3)o2)cc1	?	/	23µM	/	/
CC(=O)Nc1cccc(-c2ccnc3c2CC(C(=O)NCc2ccc(F)c(F)c2)O3)c1 (stereo not given)	3.26µM	?	3.26µM	.	?
CC(=O)Nc1nc2cc3c(cc2s1)OCO3	23.1µM	.	14.6µM	.	.
C=C1C[C@H](O[C@@H]2O[C@H](CO)[C@@H](O)[C@H](O)[C@H]2O)[C@@H]2[C@H](OC(=O)[C@H]2C)[C@H]2[C@H](C)[C@H](O)C[C@@H]12	.	.	.	.	.
c1cncc(-c2nnc(C3CCCCC3)o2)c1	.	.	.	.	.
O=C(NC1CCCCC1)c1cc2nc(-c3ccco3)cc(C(F)(F)F)n2n1	21µM	.	18µM	.	.
CCCCNC(=S)Nc1ccc(Oc2ccccc2)cc1	?	.	21µM	.	.
COc1cccc(CNS(=O)(=O)c2ccc3c(c2)CC(C)N3C(=O)C2CC2)c1 (stereo not given)	21µM	.	10µM	.	?
NC1=NC(c2cccc(Cl)c2)n2c(nc3ccccc32)N1 (stereo not given)	.	/	.	/	/
COc1cc(CNc2nnnn2C)cc(OC)c1OC	.	.	.	.	.
O=[N+]([O-])c1ccccc1/C=C\C=N\N1CCN(c2ccccc2)CC1	?	.	.	-53	.
Cc1ccc(CSC2=Nc3ccccc3C3=NC(CCC(=O)NCc4cccs4)C(=O)N23)cc1 (stereo not given)	.	/	?	/	/
Nc1ccc(-c2nc3cc(N)ccc3o2)cc1	.	.	.	-54	.
COCc1cc(C)nc(SCC[N+](C)(C)CC(=O)c2ccccc2)c1C#N	.	.	.	.	.
CC(=O)Nc1ccc2c(CSc3nnc(-c4cccnc4)n3-c3ccc(C)cc3C)cc(=O)oc2c1	.	.	.	.	.
COc1ccc(CN(C)CC(=O)Nc2ccccc2C(=O)NC2CC2)cc1F	?	.	?	.	.
O=C(Nc1ccccc1)Nc1cccc2ccccc12	16µM	.	?	.	.
CCCCN(CCCC)S(=O)(=O)c1ccc(OC)c2ncccc12	?	.	?	.	.
